Results reported in PubChem BioAssay.
Active and inactive are the calls of the source.

What was measured:
[1] = test system: PRMT1 (protein arginine N-methyltransferase 1); assay: PRMT1 binders on small-molecule microarrays, primary screen, biochemical, small-molecule microarray, 635 nm fluorescence (AID 1088); details: small-molecule microarray binding, higher = more signal;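 note: binding of Prmt1 protein to compounds spotted on small-molecule microarray slides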
[2] = yeast growth modulation, basal conditions, primary screen, YJM789 clinical isolate, OD600, 24 h (AID 1089);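 note: growth of clinical yeast isolate S. cerevisiae YJM 789 seeded 1000 cells per well; test concentration not given here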; details: S. cerevisiae YJM789 growth, higher = more signal, called active from +8 up or from −8 down
[3] = fission yeast growth modulation, primary screen, strain 972, OD600, 24 h, no modulator (AID 1090);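 note: basal condition with compound alone and no growth modifier present; test concentration not given here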; details: S. pombe 972 growth, higher = more signal, called active from +8 up or from −8 down
[4] = S. cerevisiae growth modulation with rapamycin, primary screen, strain BY4716, OD600, 96 h (AID 1091); details: higher = more signal, called active from +8 up or from −8 down; note: test concentration not given here
[5] = target: Torsin-1A-interacting protein 2 (Homo sapiens) (UniProt Q8NFQ8); assay: LULL1 binders on small-molecule microarray, primary screen, cell lysate, human LULL1 lysate, 635/667 nm fluorescence (AID 1092); details: hLULL1 lysate binding, 635 nm fluorescence, higher = more signal;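 note: probe is lysate of COS7 cells overexpressing human LULL1; score merges per-feature 667 nm fluorescence with signal-to-noise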
[6] = E. coli growth modulation, two-sided OD650, primary screen, E. coli filamentation project, strain DRC41, 24 h (AID 1093); details: OD650, 24 h, higher = more signal, called active from +8 up or from −8 down;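 note: MC1000 strain lacking acrAB efflux and sulA so SOS filamentation is blocked; test concentration not given here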
[7] = small-molecule microarray binders of probe aLefty2, primary screen, biochemical, biotinylated probe, 635/667 nm fluorescence (AID 1094); details: higher = more signal;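 note: score merges spot fluorescence near 667 nm with spot signal-to-noise ratio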
[8] = test system: Noggin (protein binding on small-molecule microarray); assay: Noggin binders on small-molecule microarray, primary screen, biochemical, 635/667 nm fluorescence (AID 1095); details: 635 nm fluorescence, higher = more signal;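 note: score merges 667 nm feature fluorescence with signal to noise over triplicate slides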
[9] = target: Neurogenic locus notch homolog protein 3 (Homo sapiens) (UniProt Q9UM47); assay: NOTCH3 binders on small-molecule microarray, primary screen, biochemical, 635/667 nm fluorescence (AID 1096); details: NOTCH3 binding, 635 nm fluorescence, higher = more signal
[10] = small-molecule microarray binders of probe aEGFR, primary screen, biochemical, biotinylated probe, 635/667 nm fluorescence (AID 1097); details: higher = more signal;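 note: probe is a biotinylated anti-EGFR antibody binding compounds printed on slides; score combines fluorescence near 667 nm and signal to noise of each spot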
[11] = test system: Plasmodium falciparum Sir2 (PF13_0152, Sir2A); assay: pfSir2 binders on small-molecule microarrays, primary screen, biochemical, small-molecule microarray, 635 nm fluorescence (AID 1098); details: small-molecule microarray binding, fluorescence 635 nm; higher = more signal;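 note: score merges spot fluorescence intensity with its signal-to-noise ratio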
[12] = small-molecule microarray binders of probe aDKK1, primary screen, biochemical, biotinylated probe, 635/667 nm fluorescence (AID 1099); details: higher = more signal;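 note: score merges 667nm spot fluorescence with signal to noise across triplicate slides; reference of the scale not given here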
[13] = small-molecule microarray binders of probe aCHRDL2, primary screen, biochemical, biotinylated probe, 635/667 nm fluorescence (AID 1100); details: higher = more signal
[14] = splicing luciferase reporter signal modulators, primary screen, spliceosome inhibition project, cell-based, HEK293, splice +/- reporter (AID 1101); details: luminescence, 24 h, higher = more signal, called active from +8 up or from −8 down;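 note: HEK293 cells carrying a splicing-competent luciferase reporter gene; test concentration not given here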
[15] = target: Fibroblast growth factor 10 (Homo sapiens) (UniProt O15520); assay: FGF10 binders on small-molecule microarrays, primary screen, biochemical, small-molecule microarray, 635 nm fluorescence (AID 1102); details: FGF10 binding, fluorescence 635 nm, higher = more signal
[16] = test system: glycogen synthase kinase-3 (GSK3A per assay name; protocol says GSK3B); assay: GSK3 binders on small-molecule microarrays, primary screen, biochemical, small-molecule microarray, 635 nm fluorescence, GSK3A (AID 1103); details: small-molecule microarray binding, fluorescence 635 nm; higher = more signal; note: the record names both GSK3A and GSK3B
[17] = target: Epidermal growth factor receptor (Homo sapiens) (UniProt P00533); assay: EGFR binders on small-molecule microarrays, primary screen, biochemical, small-molecule microarray, 635 nm fluorescence (AID 1104); details: EGFR binding, higher = more signal;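 note: score merges 667 nm emission intensity with spot signal to noise over triplicate slides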
[18] = target: Follistatin-related protein 3 (Homo sapiens) (UniProt O95633); assay: FSTL3 binders on small-molecule microarrays, primary screen, biochemical, small-molecule microarray, 635 nm fluorescence (AID 1105); details: FSTL3 binding, higher = more signal;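 note: score merges emission near 667 nm and signal to noise per printed spot across three slides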
[19] = target: Dickkopf-related protein 1 (Homo sapiens) (UniProt O94907); assay: DKK1 binders on small-molecule microarrays, primary screen, biochemical, small-molecule microarray, 635 nm fluorescence scan (AID 1106); details: DKK1 binding, higher = more signal;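 note: score merges emission near 667 nm with signal to noise over three replicate slides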
[20] = test system: Inhibin beta A chain (activin A); assay: INHBA (activin A) binders on microarrays, primary screen, biochemical, small-molecule microarray, 635 nm fluorescence scan (AID 1107); details: small-molecule microarray binding, higher = more signal;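 note: mouse activin A protein probed at 4.33 µg/mL on printed slides; score merges bound-protein fluorescence near 667 nm with spot signal-to-noise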

Sequence of Epidermal growth factor receptor (Homo sapiens) (P00533 whole entry, looked up): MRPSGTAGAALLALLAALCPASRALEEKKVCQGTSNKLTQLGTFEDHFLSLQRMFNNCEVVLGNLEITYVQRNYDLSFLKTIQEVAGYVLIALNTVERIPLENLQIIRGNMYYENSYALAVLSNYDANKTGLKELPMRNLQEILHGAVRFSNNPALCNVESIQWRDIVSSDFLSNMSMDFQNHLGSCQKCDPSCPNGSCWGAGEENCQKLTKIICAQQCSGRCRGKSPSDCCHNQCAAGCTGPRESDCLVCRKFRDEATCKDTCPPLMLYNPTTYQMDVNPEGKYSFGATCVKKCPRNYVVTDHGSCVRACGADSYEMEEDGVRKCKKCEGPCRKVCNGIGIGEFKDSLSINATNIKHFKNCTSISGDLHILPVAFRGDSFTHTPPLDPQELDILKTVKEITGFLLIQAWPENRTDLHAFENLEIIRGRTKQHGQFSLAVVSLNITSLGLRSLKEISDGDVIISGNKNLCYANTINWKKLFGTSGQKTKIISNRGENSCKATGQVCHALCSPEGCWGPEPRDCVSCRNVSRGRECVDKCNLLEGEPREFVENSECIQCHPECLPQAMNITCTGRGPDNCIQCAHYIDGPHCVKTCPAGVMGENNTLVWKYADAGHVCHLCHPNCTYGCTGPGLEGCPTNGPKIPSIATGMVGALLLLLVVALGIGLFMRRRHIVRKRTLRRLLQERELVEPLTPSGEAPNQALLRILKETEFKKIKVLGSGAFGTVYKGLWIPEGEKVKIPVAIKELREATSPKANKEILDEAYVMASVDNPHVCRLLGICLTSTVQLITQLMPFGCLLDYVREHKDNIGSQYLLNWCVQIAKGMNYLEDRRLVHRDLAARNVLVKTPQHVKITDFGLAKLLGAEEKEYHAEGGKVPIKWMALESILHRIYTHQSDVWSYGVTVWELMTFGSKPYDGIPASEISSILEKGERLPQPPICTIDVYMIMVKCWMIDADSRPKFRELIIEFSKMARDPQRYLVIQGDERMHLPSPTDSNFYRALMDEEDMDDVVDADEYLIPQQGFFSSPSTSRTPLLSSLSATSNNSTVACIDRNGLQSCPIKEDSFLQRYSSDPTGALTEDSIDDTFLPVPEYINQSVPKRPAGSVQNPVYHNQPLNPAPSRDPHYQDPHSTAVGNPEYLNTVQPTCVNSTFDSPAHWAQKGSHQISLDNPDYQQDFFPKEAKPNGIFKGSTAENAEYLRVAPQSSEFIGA
Sequence of Dickkopf-related protein 1 (Homo sapiens) (O94907 whole entry, looked up): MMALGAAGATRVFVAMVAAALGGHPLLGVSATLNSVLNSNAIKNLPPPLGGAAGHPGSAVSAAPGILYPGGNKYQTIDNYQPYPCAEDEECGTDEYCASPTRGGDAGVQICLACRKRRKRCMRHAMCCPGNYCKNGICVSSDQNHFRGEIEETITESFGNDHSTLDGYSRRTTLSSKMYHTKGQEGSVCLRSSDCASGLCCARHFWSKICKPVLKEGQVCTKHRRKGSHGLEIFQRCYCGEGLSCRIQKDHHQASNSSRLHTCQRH
Sequence of Fibroblast growth factor 10 (Homo sapiens) (O15520 whole entry, looked up): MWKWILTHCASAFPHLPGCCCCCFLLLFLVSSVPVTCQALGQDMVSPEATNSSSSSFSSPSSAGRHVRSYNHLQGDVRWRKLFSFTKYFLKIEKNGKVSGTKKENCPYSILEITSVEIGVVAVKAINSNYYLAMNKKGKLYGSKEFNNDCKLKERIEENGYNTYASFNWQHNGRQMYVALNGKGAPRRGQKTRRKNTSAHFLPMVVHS
Sequence of Follistatin-related protein 3 (Homo sapiens) (O95633 whole entry, looked up): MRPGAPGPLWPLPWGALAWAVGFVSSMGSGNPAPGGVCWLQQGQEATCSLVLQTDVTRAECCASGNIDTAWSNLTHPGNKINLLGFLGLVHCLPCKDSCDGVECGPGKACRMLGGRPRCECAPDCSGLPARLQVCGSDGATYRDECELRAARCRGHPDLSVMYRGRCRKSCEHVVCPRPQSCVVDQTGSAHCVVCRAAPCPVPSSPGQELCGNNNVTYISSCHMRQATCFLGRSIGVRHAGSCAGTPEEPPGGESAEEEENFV
Sequence of Torsin-1A-interacting protein 2 (Homo sapiens) (Q8NFQ8 whole entry, looked up): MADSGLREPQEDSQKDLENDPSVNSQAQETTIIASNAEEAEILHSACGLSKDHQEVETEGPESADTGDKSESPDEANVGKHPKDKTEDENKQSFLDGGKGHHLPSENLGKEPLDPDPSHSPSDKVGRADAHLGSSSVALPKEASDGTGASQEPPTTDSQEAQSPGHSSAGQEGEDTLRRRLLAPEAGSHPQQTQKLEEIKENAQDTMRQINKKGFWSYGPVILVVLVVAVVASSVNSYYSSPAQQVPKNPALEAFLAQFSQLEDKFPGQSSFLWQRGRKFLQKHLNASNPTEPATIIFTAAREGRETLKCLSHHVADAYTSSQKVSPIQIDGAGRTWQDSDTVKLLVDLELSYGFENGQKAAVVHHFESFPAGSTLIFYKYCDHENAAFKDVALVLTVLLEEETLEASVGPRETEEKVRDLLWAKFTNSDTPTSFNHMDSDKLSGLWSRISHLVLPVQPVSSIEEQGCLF
Sequence of Neurogenic locus notch homolog protein 3 (Homo sapiens) (Q9UM47 whole entry, looked up): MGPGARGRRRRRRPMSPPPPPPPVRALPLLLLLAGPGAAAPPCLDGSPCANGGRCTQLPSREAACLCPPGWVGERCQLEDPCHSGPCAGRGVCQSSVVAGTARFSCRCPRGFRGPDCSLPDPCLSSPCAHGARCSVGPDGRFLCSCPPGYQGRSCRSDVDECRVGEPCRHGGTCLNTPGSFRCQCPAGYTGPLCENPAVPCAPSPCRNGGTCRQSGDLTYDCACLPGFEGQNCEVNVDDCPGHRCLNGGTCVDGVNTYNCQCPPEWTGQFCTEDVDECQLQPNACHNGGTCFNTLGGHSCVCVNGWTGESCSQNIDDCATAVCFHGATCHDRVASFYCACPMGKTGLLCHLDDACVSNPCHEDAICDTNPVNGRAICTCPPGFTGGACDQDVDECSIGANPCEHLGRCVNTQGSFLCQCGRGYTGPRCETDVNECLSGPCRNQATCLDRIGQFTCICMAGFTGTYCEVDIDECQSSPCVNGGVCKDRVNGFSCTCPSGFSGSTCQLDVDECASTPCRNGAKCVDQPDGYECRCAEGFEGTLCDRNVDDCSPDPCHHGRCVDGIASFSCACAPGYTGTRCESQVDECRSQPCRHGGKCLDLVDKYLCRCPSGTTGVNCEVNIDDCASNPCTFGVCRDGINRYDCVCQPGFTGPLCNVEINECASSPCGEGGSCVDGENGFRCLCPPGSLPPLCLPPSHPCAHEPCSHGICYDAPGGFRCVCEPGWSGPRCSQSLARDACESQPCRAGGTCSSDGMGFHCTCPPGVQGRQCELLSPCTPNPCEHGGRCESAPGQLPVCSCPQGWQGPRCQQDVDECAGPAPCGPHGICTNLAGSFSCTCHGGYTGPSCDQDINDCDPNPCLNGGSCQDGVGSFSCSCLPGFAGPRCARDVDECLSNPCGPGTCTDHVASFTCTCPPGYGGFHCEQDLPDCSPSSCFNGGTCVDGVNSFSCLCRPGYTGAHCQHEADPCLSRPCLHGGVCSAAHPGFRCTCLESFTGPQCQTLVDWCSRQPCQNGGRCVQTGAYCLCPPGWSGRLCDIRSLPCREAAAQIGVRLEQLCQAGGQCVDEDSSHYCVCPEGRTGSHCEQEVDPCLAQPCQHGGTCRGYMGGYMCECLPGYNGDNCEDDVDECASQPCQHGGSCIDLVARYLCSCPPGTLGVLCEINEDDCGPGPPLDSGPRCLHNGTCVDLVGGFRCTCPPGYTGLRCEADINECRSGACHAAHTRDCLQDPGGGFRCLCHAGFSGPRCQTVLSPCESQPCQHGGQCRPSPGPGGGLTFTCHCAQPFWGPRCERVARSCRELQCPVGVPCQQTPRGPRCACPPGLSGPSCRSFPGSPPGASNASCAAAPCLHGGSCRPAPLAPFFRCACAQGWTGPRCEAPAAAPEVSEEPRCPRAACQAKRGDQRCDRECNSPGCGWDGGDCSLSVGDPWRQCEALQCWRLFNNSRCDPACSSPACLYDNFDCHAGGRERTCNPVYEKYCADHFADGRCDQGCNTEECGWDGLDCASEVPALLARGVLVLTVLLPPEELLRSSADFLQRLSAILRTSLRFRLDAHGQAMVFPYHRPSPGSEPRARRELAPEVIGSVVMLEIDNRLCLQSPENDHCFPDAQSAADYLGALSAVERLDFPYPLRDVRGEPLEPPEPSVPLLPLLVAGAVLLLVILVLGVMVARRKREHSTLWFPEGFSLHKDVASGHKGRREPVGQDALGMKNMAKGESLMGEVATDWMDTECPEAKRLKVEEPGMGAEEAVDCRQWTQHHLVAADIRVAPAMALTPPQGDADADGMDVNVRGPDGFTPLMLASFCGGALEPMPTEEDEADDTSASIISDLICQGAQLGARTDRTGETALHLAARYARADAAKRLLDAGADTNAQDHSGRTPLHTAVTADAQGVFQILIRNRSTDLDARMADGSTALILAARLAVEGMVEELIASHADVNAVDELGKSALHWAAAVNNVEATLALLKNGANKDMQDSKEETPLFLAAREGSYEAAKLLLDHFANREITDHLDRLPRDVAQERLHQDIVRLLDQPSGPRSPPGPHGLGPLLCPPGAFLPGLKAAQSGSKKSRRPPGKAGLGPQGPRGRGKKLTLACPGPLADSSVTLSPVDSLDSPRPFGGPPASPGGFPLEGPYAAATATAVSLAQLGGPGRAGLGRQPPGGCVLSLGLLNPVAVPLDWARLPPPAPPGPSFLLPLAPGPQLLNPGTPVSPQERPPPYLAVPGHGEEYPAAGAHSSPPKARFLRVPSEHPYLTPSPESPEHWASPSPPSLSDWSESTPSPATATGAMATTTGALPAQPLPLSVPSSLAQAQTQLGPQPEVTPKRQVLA

Row | SMILES | composite z-score [1] | z-score [2] | z-score [3] | z-score [4] | composite z-score [5] | z-score [6] | composite z-score [7] | composite z-score [8] | composite z-score [9] | composite z-score [10] | composite z-score [11] | composite z-score [12] | composite z-score [13] | z-score [14] | composite z-score [15] | composite z-score [16] | composite z-score [17] | composite z-score [18] | composite z-score [19] | composite z-score [20]
1 | COC(=O)C(CC#Cc1ccc2c(c1)[C@]1(C(=O)N2)[C@H](c2ccc(O)cc2)N2[C@H](c3ccccc3)[C@H](c3ccccc3)OC(=O)[C@H]2[C@@H]1C(=O)Nc1nc2ccccc2s1)C(=O)OC | 1.54 | -1.28 (inactive) | -0.496 (inactive) | -1.33 (inactive) | 3.22 | 0.91 (inactive) | 0.0669 | 0.508 | 1.13 | 0.0414 | 1.59 | -0.0329 | -0.105 | -0.596 (inactive) | 1.27 | 1.04 | 0.626 | 0.929 | 0.581 | 0.598
2 | CCN(CC)c1ccc(N2CC=CC34O[C@@H]5/C=C\CCCOC(=O)C5[C@H]3C(=O)N(CCO)[C@@H]4C2=O)cc1 (stereo not given in full) | 0.0226 | 0.0765 (inactive) | -1.11 (inactive) | 0.0541 (inactive) | 1.3 | 0.557 (inactive) | -0.253 | -0.715 | -0.162 | -0.286 | 1.1 | -0.221 | 0.63 | -0.375 (inactive) | -1.12 | -0.404 | -1.28 | -0.957 | -1.14 | 0.0809
3 | CC(C)C[C@H]1NC(=O)[C@@]23C(=O)N[C@@H](Cc4ccccc4)C2[C@H](C)[C@@]2(C)O[C@H]2C3/C=C/C/C=C\CNC(=O)[C@H](Cc2ccccc2)NC1=O (stereo not given in full) | 1.14 | 0.871 (inactive) | -0.388 (inactive) | -0.332 (inactive) | 1.13 | 0.11 (inactive) | -0.157 | 1.39 | 0.937 | -0.156 | 0.777 | -0.283 | -0.471 | 0.000958 (inactive) | 0.903 | 0.47 | 0.447 | 0.816 | 0.599 | 0.867
4 | C=C(CCCC)/C(=C/C[C@@H](OC(C)=O)c1ccccc1OCCO)c1cnc2ccccc2c1 | 1.3 | 0.182 (inactive) | -0.727 (inactive) | 0.0058 (inactive) | 1.1 | 0.468 (inactive) | -0.0208 | 0.61 | 0.513 | -0.0675 | 0.561 | 0.149 | 0.12 | -0.397 (inactive) | 0.732 | 0.21 | -0.321 | 0.417 | -0.0491 | 1.33
5 | C=CCNC(=O)[C@H]1[C@@H]2C(=O)O[C@@H](c3ccccc3)[C@@H](c3ccccc3)N2[C@@H](c2ccccc2OCCO)[C@]12C(=O)Nc1ccc(C#CC3=CCCCC3)cc12 | 1.55 | 2.06 (inactive) | -1.27 (inactive) | 4.78 (inactive) | 2.58 | 1.25 (inactive) | -0.117 | 1.23 | 1.1 | -0.0108 | 1.28 | -0.22 | 0.317 | -2.23 (inactive) | 1.27 | 1.3 | 0.48 | 1.24 | 0.646 | 1.17
6 | CCCCC(=C=CC[C@@H](O)c1ccccc1OCCO)CCO | -0.144 | 0.598 (inactive) | -0.424 (inactive) | -0.374 (inactive) | 1.06 | 0.205 (inactive) | -0.192 | 0.201 | -0.0525 | -0.199 | -0.189 | 0.0035 | 0.001 | 0.579 (inactive) | 0.209 | -1.3 | -0.903 | -0.375 | -0.382 | 0.857
7 | COC(=O)c1c(CC[C@@H](CO)NC(=O)N[C@@H](C)Cn2cc(C3(O)CCCCC3)nn2)oc(C(C)=O)c1C(=O)OC | 1.54 | 0.34 (inactive) | -0.261 (inactive) | 0.107 (inactive) | 1.16 | -0.338 (inactive) | 0.0621 | 1.16 | 1.05 | 0.173 | 1.35 | -0.0465 | -0.481 | -2.26 (inactive) | 1.2 | 1.25 | 0.763 | 1.27 | 0.892 | -0.216
8 | CN1C(=O)C2C=CC(C(O)c3cccs3)N(Nc3ccccc3)C2C1=O (stereo not given) | 0.881 | 0.442 (inactive) | 0.917 (inactive) | 0.662 (inactive) | 3.24 | -1.32 (inactive) | 0.139 | 0.395 | 0.826 | -0.0111 | 0.748 | 0.168 | 0.272 | 1.46 (inactive) | 0.765 | 0.0802 | 0.007 | 0.174 | -0.0478 | 0.693
9 | O=C(C1N=C(c2ccc(OCCCO)cc2)N(c2ccccc2)O1)N1CCOCC1 (stereo not given) | 1.55 | -0.867 (inactive) | -0.992 (inactive) | -0.566 (inactive) | 2.22 | 1.75 (inactive) | -0.134 | 1.53 | 1.09 | 0.184 | 0.298 | 0.56 | 0.538 | -0.799 (inactive) | 1.46 | 1.3 | 0.0096 | 0.695 | 0.858 | 0.315
10 | O=C1c2ccccc2[C@](Cc2ccccc2I)(C(=O)NC2CC2)[C@H](c2ccc(CO)cc2)N1Cc1ccccc1 | 0.735 | -0.835 (inactive) | -0.388 (inactive) | -1.15 (inactive) | 2.86 | 0.192 (inactive) | -0.0741 | 0.133 | 0.566 | -0.0681 | 0.701 | -0.145 | 0.693 | -0.0921 (inactive) | 0.409 | -0.0685 | -0.375 | -0.117 | -0.112 | 0.0183
